Data from PubChem BioAssay (Tox21).
Inconclusive results are not listed. Activity calls are given as the source filed them. Unless noted, calls follow the shape of the dose curve; as a rule, active = well fitted curve in the direction sought with a large enough effect in the repeat runs; inconclusive = weak or mixed curves; inactive = no such curve, though single readings can be large; an effect the other way counts as inactive or inconclusive.

Legend:
[1] = target: Thyrotropin-releasing hormone receptor (Homo sapiens) (UniProt P34981); assay: qHTS assay to identify small molecule agonists of the thyrotropin-releasing hormone receptor (TRHR) signaling pathway (AID 1346891; calls by dose curve;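 also: HEK293 cells expressing TRHR with calcium dye readout; series mostly up to about 58 µM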)
Thyrotropin-releasing hormone receptor (Homo sapiens), sequence (P34981 whole entry, looked up): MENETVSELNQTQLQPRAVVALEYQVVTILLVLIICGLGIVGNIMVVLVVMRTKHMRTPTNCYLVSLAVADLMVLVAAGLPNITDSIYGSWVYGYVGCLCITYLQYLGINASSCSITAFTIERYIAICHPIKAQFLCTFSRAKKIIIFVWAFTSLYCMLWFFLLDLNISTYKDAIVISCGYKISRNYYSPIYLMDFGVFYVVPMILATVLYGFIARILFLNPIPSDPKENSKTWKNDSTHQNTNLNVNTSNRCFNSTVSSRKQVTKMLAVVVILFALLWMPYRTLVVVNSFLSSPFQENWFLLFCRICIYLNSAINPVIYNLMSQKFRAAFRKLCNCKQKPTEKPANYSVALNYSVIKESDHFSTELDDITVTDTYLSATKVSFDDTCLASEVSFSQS
Outline: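 Overnight-plated (18 h, 37 °C, 5% CO2) TRHR-Hek293 cells; 2 h calcium dye at 37 °C; compound in DMSO; 3-min kinetic fluorescence read.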

[2] = Caspase-3/7 induction in HepG2 cells by small molecules, qHTS assay (AID 1346978); also: nearly all actives have a fitted effect of over 15% in size
Outline: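 Wild-type HepG2 cells (2,000/well) were settled 5 h at 37 C, 5% CO2, then exposed to compounds in DMSO for 17 h. Caspase-3/7 activity was read by luminescence 30 min after adding Caspase-Glo 3/7 reagent at room temperature.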

[3] = Caspase-3/7 induction in CHO-K1 cells by small molecules, qHTS cell viability counter screen (AID 1346979); also: nearly all actives have a fitted effect of over 35% in size; also: potency is read from the fitted curve at half-maximal effect
Outline: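 Multiplexed with Caspase-Glo 3/7 in CHO-K1 cells, this counter screen added CellTiter-Fluor after 16hr of compound exposure and recorded fluorescence 1hr later.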

[4] = Caspase-3/7 induction in CHO-K1 cells by small molecules, qHTS assay (AID 1346980); also: nearly all actives have a fitted effect of over 15% in size
Outline: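 Wild-type cells were seeded at 1,500 per well and settled 5 hr at 37 C, 5% CO2, then exposed to DMSO-dissolved compounds for 17 hr. Caspase-Glo 3/7 reagent was added, and luminescence was read after 30min at room temperature.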

[5] = Caspase-3/7 induction in HepG2 cells by small molecules, qHTS cell viability counter screen (AID 1346981); also: nearly all actives have a fitted effect of over 30% in size; also: potency is read from the fitted curve at half-maximal effect
Outline: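 Fluorescence read-out of live-cell protease activity (CellTiter-Fluor) after 1 hr with reagent. This was measured in the same wells as the caspase-3/7 luminescence, on HepG2 cells exposed to DMSO-dissolved compounds for 16 hr at 37 C.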

[6] = target: Nuclear receptor subfamily 1 group I member 2 (Homo sapiens) (UniProt O75469); assay: Human pregnane X receptor (PXR) small molecule agonists, qHTS assay (AID 1346982); also: nearly all actives have a fitted effect of over 35% in size; also: potency is read from the fitted curve at half-maximal effect
Nuclear receptor subfamily 1 group I member 2 (Homo sapiens), sequence (O75469 whole entry, looked up): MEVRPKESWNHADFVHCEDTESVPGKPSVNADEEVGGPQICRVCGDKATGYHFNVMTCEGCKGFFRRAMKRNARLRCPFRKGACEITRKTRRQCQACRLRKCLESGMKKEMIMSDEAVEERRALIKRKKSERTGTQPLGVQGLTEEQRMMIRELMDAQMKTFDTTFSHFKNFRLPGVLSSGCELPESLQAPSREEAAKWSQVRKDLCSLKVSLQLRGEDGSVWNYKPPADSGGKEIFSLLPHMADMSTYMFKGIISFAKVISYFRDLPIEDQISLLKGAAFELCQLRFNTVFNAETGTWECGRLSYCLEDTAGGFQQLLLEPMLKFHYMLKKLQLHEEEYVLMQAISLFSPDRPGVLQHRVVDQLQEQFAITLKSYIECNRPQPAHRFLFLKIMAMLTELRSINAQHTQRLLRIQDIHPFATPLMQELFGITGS
Outline: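 HepG2 PXR-Luc reporter line, 5% charcoal-stripped FBS; 5 hr pre-incubation, compound (DMSO) 24 hr at 37 C/5% CO2; ONE-Glo 30 min RT; luminescence read-out.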

[7] = target: Cytochrome P450 2D6 (Homo sapiens) (UniProt P10635); assay: Cytochrome P450 Family 2 Subfamily D Member 6 (CYP2D6) small molecule antagonists: luciferase reporter qHTS assay (AID 1671196); also: nearly all actives have a fitted effect of over 50% in size; also: potency is read from the fitted curve at half-maximal effect
Cytochrome P450 2D6 (Homo sapiens), sequence (P10635 whole entry, looked up): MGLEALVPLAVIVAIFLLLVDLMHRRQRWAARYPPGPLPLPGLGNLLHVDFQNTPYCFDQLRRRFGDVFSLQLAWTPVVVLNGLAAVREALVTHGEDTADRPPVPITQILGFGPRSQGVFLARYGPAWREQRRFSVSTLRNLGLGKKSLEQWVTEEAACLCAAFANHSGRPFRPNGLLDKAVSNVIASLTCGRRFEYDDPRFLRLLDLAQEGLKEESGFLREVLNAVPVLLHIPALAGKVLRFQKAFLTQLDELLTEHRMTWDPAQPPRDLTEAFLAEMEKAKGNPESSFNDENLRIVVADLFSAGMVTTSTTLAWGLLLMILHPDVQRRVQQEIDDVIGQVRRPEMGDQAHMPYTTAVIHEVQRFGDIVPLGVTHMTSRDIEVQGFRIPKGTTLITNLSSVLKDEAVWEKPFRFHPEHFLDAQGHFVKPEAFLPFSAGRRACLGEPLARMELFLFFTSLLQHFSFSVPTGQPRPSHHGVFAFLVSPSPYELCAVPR
Outline: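 Luminogenic proluciferin substrate, CYP2D6 enzyme; 10 min RT preincubation with compound, NADPH regeneration system added, 1 h RT. Stop/detection reagent, 20 min RT, luminescence read (RLU). Signal proportional to CYP activity.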

[8] = target: Cytochrome P450 2C19 (Homo sapiens) (UniProt P33261); assay: Cytochrome P450 Family 2 Subfamily C Member 19 (CYP2C19) small molecule antagonists: luciferase reporter qHTS assay (AID 1671197); also: nearly all actives have a fitted effect of over 65% in size; also: potency is read from the fitted curve at half-maximal effect
Cytochrome P450 2C19 (Homo sapiens), sequence (P33261 whole entry, looked up): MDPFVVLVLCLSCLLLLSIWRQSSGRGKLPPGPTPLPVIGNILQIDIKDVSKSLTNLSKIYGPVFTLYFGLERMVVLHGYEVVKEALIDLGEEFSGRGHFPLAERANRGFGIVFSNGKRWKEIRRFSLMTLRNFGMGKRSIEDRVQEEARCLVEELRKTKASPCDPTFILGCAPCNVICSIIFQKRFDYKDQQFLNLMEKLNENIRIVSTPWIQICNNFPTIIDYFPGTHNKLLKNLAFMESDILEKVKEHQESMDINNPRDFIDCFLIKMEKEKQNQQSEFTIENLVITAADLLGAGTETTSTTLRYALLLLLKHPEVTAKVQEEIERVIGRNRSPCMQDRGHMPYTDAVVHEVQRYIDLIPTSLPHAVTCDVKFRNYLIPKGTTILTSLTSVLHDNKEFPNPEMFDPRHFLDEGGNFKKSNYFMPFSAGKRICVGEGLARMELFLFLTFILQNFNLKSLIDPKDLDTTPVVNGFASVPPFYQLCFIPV
Outline: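 Inhibition of CYP2C19 was scored from loss of luminescence in a P450-Glo proluciferin substrate assay, NADPH-started and run 1 h at 37C, with ketoconazole as positive control.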

[9] = target: Voltage-gated inwardly rectifying potassium channel KCNH2 (Homo sapiens) (UniProt Q12809); assay: Human Ether-a-go-go-Related Gene (hERG) channel small molecule antagonists: fluorescence cell-based qHTS assay (AID 1671200); also: nearly all actives have a fitted effect of over 50% in size; also: potency is read from the fitted curve at half-maximal effect
Voltage-gated inwardly rectifying potassium channel KCNH2 (Homo sapiens), sequence (Q12809 whole entry, looked up): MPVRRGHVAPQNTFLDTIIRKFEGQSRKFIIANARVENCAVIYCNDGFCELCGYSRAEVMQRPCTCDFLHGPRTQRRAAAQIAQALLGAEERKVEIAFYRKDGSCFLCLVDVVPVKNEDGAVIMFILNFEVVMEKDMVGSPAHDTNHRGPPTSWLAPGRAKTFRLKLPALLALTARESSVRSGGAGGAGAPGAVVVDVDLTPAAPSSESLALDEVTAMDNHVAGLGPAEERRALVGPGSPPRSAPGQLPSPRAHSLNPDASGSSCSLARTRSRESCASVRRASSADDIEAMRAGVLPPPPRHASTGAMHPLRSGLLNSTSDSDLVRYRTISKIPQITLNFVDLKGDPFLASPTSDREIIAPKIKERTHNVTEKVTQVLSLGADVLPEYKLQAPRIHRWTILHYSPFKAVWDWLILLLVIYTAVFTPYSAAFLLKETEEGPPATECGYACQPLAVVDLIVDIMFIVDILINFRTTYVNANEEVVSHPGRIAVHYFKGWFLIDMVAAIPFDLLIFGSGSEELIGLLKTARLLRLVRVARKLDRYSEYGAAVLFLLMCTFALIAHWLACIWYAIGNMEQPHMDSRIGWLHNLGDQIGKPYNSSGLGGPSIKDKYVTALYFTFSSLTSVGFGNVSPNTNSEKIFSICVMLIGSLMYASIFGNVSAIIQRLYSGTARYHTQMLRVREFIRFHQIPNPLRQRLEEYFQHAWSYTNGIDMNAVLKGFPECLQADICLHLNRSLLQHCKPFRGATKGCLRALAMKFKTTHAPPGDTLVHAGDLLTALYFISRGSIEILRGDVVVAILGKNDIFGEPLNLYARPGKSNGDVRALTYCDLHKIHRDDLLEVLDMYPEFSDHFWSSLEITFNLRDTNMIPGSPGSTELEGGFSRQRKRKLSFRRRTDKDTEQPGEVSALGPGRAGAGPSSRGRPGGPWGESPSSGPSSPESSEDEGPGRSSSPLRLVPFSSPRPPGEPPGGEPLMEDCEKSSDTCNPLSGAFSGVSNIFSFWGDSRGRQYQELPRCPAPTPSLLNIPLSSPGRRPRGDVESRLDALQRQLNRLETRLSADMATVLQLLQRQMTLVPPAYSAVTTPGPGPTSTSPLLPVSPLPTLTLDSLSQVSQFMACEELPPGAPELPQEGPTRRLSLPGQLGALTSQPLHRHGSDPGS
Outline: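 Cell line hERG-U2OS; dye FluxOR II, 1 h RT dark; Tl+ stimulus; ex 480/em 540 nm, read each second for 2 min.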

[10] = target: Cytochrome P450 3A4 (Homo sapiens) (UniProt P08684); assay: Cytochrome P450 Family 3 Subfamily A Member 4 (CYP3A4) small molecule antagonists: luciferase reporter qHTS assay (AID 1671201); also: nearly all actives have a fitted effect of over 50% in size; also: potency is read from the fitted curve at half-maximal effect
Cytochrome P450 3A4 (Homo sapiens), sequence (P08684 whole entry, looked up): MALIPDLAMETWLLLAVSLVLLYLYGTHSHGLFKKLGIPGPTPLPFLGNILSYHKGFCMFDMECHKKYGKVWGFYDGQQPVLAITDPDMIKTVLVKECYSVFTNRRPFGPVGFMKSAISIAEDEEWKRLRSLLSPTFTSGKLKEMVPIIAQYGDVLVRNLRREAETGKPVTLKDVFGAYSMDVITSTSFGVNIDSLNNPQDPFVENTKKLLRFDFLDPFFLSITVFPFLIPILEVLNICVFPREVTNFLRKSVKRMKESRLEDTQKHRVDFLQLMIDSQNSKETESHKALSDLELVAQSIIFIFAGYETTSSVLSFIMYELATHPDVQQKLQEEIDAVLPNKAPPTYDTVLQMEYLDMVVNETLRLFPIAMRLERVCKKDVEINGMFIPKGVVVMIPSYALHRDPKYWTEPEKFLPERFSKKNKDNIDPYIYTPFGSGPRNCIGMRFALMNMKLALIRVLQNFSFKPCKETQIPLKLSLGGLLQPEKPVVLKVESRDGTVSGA
Outline: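 Room-temperature assay throughout: 10 min compound–enzyme/substrate preincubation, 1 h reaction after NADPH regeneration solution, 20 min detection. Luciferin formed from proluciferin substrate is quantified by luminescence.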

[11] = target: Cytochrome P450 2C9 (Homo sapiens) (UniProt P11712); assay: Cytochrome P450 Family 2 Subfamily C Member 9 (CYP2C9) small molecule antagonists: luciferase reporter qHTS assay (AID 1671198); also: nearly all actives have a fitted effect of over 50% in size; also: potency is read from the fitted curve at half-maximal effect
Cytochrome P450 2C9 (Homo sapiens), sequence (P11712 whole entry, looked up): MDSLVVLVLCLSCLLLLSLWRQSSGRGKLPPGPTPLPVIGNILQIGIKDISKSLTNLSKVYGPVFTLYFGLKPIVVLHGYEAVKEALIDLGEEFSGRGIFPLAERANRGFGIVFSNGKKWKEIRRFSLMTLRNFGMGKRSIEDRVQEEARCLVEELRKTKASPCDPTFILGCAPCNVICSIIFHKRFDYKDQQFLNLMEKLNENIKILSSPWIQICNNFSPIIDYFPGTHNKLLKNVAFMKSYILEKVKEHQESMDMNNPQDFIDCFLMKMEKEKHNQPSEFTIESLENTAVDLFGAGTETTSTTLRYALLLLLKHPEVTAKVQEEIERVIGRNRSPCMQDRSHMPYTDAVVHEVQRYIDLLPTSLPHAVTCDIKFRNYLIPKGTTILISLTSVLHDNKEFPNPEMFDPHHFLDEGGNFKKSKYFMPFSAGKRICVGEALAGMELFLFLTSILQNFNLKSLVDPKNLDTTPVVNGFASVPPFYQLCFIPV
Outline: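 CYP2C9 activity was measured with a P450-Glo proluciferin substrate. Enzyme–substrate mix was held with compound for 10 min at room temperature, then NADPH regeneration solution was added for 1 h at 37C. Luciferin product was read as luminescence.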

[12] = target: Cytochrome P450 1A2 (Homo sapiens) (UniProt P05177); assay: Cytochrome P450 Family 1 Subfamily A Member 2 (CYP1A2) small molecule antagonists: luciferase reporter qHTS assay (AID 1671199); also: nearly all actives have a fitted effect of over 50% in size; also: potency is read from the fitted curve at half-maximal effect
Cytochrome P450 1A2 (Homo sapiens), sequence (P05177 whole entry, looked up): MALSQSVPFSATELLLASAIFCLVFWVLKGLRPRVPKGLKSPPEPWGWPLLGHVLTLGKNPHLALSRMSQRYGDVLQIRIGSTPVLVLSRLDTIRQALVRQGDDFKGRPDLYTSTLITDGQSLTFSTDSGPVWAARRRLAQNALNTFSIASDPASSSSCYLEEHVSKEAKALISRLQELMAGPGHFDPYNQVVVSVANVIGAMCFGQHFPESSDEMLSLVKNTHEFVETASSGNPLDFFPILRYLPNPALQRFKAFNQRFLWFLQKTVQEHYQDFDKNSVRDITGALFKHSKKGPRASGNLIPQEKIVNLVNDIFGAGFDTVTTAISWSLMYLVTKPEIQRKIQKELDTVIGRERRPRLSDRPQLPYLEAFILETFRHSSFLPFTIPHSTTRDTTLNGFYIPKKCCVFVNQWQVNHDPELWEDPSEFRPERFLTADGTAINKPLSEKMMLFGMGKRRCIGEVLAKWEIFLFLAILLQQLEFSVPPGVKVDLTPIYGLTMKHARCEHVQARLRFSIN
Outline: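 Luminescence readout (relative luminescence units) after luciferin detection reagent, 20 min RT. Preceded by 1 h room-temperature CYP1A2 reaction with NADPH regeneration solution following 10 min compound preincubation with enzyme and proluciferin substrate. Furafylline positive control.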

[13] = target: Nuclear receptor subfamily 1 group I member 2 (Rattus norvegicus) (UniProt Q9R1A7); assay: Rat pregnane X receptor (rPXR) activation by small molecules, qHTS assay (AID 1346983); settings: rPXR luciferase reporter cells, One-Glo luminescence, 24 h; max activation: hits give high values; also: nearly all actives have a fitted effect of over 20% in size
Nuclear receptor subfamily 1 group I member 2 (Rattus norvegicus), sequence (Q9R1A7 whole entry, looked up): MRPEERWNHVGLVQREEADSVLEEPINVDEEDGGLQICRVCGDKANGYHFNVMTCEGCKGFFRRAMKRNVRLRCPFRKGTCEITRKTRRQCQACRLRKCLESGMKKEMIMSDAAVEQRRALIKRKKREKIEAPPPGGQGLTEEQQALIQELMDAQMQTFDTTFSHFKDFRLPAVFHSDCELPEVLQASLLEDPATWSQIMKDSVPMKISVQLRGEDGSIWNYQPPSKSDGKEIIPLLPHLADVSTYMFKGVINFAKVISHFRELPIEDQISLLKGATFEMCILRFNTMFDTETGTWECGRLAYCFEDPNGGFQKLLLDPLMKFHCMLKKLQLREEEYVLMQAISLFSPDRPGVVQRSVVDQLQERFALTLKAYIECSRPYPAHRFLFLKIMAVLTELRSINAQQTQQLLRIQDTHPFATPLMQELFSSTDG
Outline: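 Cell-based rPXR luciferase reporter assay, 2,000 cells per well, rested 5hr at 37 C before compound addition in DMSO, then 24 hr at 37 C. One-Glo reagent was added and luminescence read after 30 min at room temperature.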

[14] = Human pregnane X receptor (PXR) small molecule agonists, qHTS cell viability counter screen (AID 1346977); also: nearly all actives have a fitted effect of over 50% in size
Outline: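 After a 5hr pre-incubation, PXR-Luc HepG2 cells received compounds plus positive control in DMSO and were kept 24hr at 37C. Cell viability was quantified by fluorescence from CellTiter-Fluor added for the final hour.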

[15] = target: Nuclear receptor subfamily 1 group I member 2 (Homo sapiens) (UniProt O75469); assay: CYP3A4 induction through human pregnane X receptor (PXR) by small molecules, qHTS assay (AID 1346984); also: nearly all actives have a fitted effect of over 40% in size
Outline: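 HepG2-derived DPX-2 line carrying PXR plus a CYP3A4-promoter luciferase reporter; cells plated 5 hr, compound-exposed 24 hr at 37C. CYP3A4 activity probed with 3uM (final) Luciferin-IPA for 3hr, then luciferase read after One-Glo.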

[16] = target: Nuclear receptor subfamily 1 group I member 2 (Homo sapiens) (UniProt O75469); assay: Human pregnane X receptor (PXR) activation by small molecules, qHTS assay (AID 1346985); also: nearly all actives have a fitted effect of over 40% in size
Outline: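 DPX-2 cells (HepG2 co-transfected with a PXR response element and a CYP3A4-promoter luciferase construct) were seeded at 2,000 per well, rested 5 hr at 37C, then exposed to DMSO-dissolved compounds for 24 hr. Activation was read as luciferase luminescence.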
% is scaled to controls: 0 for no effect and ±100 for the full control effect.

CCCc1ccc(OC)cc1
inactive: outcome [1] | Potency [2] | Potency [3] | Potency [4] | Potency [5] | Potency [6] | Potency [7] | Potency [9] | Potency [10]
active: Potency [8] 63.7 µM

C/C(=C\C(C)CC(C)CC(C)C)C1CC(=O)OC1=O (stereo not given)
inactive: outcome [1] | Potency [2] | Potency [3] | Potency [4] | Potency [5] | Potency [6] | Potency [12] | Potency [9] | Potency [10]
active: Potency [7] 35.6 µM | Potency [11] 56.4 µM

CCOCCn1c(N2CCCN(C)CC2)nc2ccccc21
active: Potency [9] 7.56 µM
inactive: outcome [1] | Potency [3] | Potency [4] | Potency [5] | max activation [13] 4.1% | Potency [8] | Potency [12]

Cc1c(Cl)cccc1Nc1ccccc1C(=O)O
inactive: outcome [1] | Potency [2] | Potency [3] | Potency [4] | Potency [5] | Potency [7] | Potency [8] | Potency [9] | Potency [10]
active: Potency [11] 17.4 µM

CCn1nc(Cc2ccccc2)cc1C1CCN(C[C@H]2C[C@H](N(C)[C@@H](C(=O)O)C(C)C)C[C@@H]2c2cccc(F)c2)CC1
inactive: outcome [1] | Potency [2] | Potency [3] | Potency [4] | Potency [6]
active: Potency [7] 35.6 µM | Potency [9] 13.8 µM

O=C(Nc1ccc2c(c1)Cc1ccccc1-2)C(F)(F)F
active: Potency [6] 34.4 µM | Potency [8] 17.8 µM | Potency [11] 5.03 µM | Potency [12] 3.56 µM
inactive: outcome [1] | Potency [2] | Potency [3] | Potency [4] | Potency [5] | Potency [7] | Potency [10]

Cc1cccc(C)c1NC(=O)CN1CCCC1
active: Potency [7] 15.5 µM
inactive: Potency [14] | Potency [2] | Potency [3] | Potency [4] | Potency [5] | Potency [6] | max activation [13] -2.58% | Potency [15] | Potency [16] | Potency [8] | Potency [11] | Potency [12] | Potency [9] | Potency [10]

O=C1c2ccccc2C(=O)C1c1ccc2ccccc2n1
inactive: outcome [1] | Potency [2] | Potency [4] | Potency [7]
active: Potency [3] 9.59 µM | Potency [5] 6.05 µM | Potency [6] 1.91 µM | Potency [8] 3.14 µM | Potency [12] 2.22 µM | Potency [10] 1.77 µM

CCOc1cc(OCC)c(C(C)=O)cc1OCC
active: Potency [3] 26.8 µM | Potency [5] 42.5 µM | Potency [6] 26.8 µM | Potency [8] 69.8 µM | Potency [12] 1.11 µM | Potency [10] 35 µM
inactive: outcome [1] | Potency [2] | Potency [4] | Potency [9]

CCCCCCCCCCCCSCCOCCO
inactive: outcome [1] | Potency [2] | Potency [3] | Potency [4] | Potency [5] | max activation [13] -0.35% | Potency [15] | Potency [16] | Potency [7] | Potency [9] | Potency [10]
active: Potency [11] 24.5 µM | Potency [12] 15.5 µM

C=C[Si](OCC)(OCC)OCC
inactive: outcome [1] | Potency [3] | Potency [4] | Potency [5] | Potency [9]

C[C@H](N)C(=O)N[C@@H](C)C(=O)NC1[C@H]2CN(c3nc4c(cc3F)c(=O)c(C(=O)O)cn4-c3ccc(F)cc3F)C[C@@H]12 (stereo not given in full)
inactive: outcome [1] | Potency [4] | Potency [7] | Potency [8] | Potency [11]
active: Potency [3] 7.5 µM | Potency [6] 21.1 µM | Potency [10] 12.3 µM

O=C(Nc1ccccc1)c1cc([N+](=O)[O-])ccc1Cl
inactive: outcome [1] | Potency [2] | Potency [4] | Potency [5] | Potency [9]
active: Potency [6] 61.1 µM | Potency [8] 22.4 µM | Potency [11] 31.7 µM | Potency [12] 7.96 µM | Potency [10] 35.6 µM

NC(=O)c1ccccc1
inactive: outcome [1] | Potency [3] | Potency [4] | Potency [5] | Potency [6] | Potency [7] | Potency [8] | Potency [11] | Potency [12] | Potency [10]

FC(F)(Cl)C(F)(Cl)Cl
inactive: outcome [1] | Potency [2] | Potency [3] | Potency [4] | Potency [5] | Potency [6] | Potency [8] | Potency [11] | Potency [10]

Nc1ccc(-c2ccc(F)cc2)cc1
active: Potency [6] 30.6 µM | Potency [8] 8.94 µM | Potency [11] 14.2 µM | Potency [12] 0.502 µM | Potency [10] 11.2 µM
inactive: outcome [1] | Potency [2] | Potency [3] | Potency [4] | Potency [5] | Potency [9]

COc1ccc(C(=O)Nc2ccccc2)cc1[N+](=O)[O-]
active: Potency [6] 30.9 µM | Potency [7] 40.2 µM | Potency [8] 35.9 µM | Potency [11] 35.9 µM | Potency [12] 5.68 µM | Potency [10] 35.9 µM
inactive: outcome [1] | Potency [2] | Potency [3] | Potency [4] | Potency [5]

Clc1cc(Cl)c2c(c1)N=C1CCCCCN1C2
inactive: outcome [1] | Potency [2] | Potency [3] | Potency [4] | Potency [5] | Potency [11] | Potency [10]
active: Potency [6] 29.8 µM | Potency [7] 2.75 µM | Potency [12] 5.49 µM | Potency [9] 9.52 µM

O=C(OCCN1CCOCC1)c1cccnc1Nc1cccc(C(F)(F)F)c1
active: Potency [6] 26.6 µM | Potency [11] 17.4 µM | Potency [12] 9.77 µM | Potency [9] 10.7 µM
inactive: outcome [1] | Potency [2] | Potency [3] | Potency [4] | Potency [5] | Potency [7]
